The values below come from article PMC7826789 (International Journal of Molecular Sciences, 2021).
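Note: KINOMEscan scanMAX binding as percent activity remaining versus control; lower means stronger binding.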

The assay deals with ABL1(H396P)-phosphorylated. The following applies: Compound Concentration (nM):1000.
Regarding `COc1cc(/C=N/Nc2ncnc3[nH]ncc23)ccc1O` [GW578748X], the “Percent Control” value is 1.3%.

For `NS(=O)(=O)c1ccc(N/N=C2\C(=O)Nc3ccc(-c4cnco4)cc32)cc1` [GW276655], the “Percent Control” value is recorded as 83%.

As for `CN1CCN(C(=O)c2ccc(NC(=O)Nc3ccc(N(C)c4ccnc(Nc5ccc(CS(C)(=O)=O)cc5)n4)cc3)cc2)CC1.Cl` [GW830263A], the “Percent Control” value is 32%.

Turning to `CCS(=O)(=O)c1ccc(OC)c(Nc2ncc(-c3cccc(OC)c3)o2)c1` [GW580509X], the “Percent Control” value is 7.9%.

As to `Cl.O=S1CCN(Cc2ccc(-c3ccc4ncnc(Nc5ccc(OCc6ccccc6)c(F)c5)c4c3)o2)CC1` [GW576924A], the “Percent Control” value amounted to 100%.

As to `CC1=C(C(=O)Nc2ccc3[nH]ncc3c2)C(c2ccc3ccccc3c2)CC(=O)N1` (centres unmarked) [GSK270822A], the “Percent Control” value was determined as 86%.

`COc1ccc2c(-c3ccnc(Nc4cccc(OC(F)(F)F)c4)n3)cnn2n1` [GW810372X]: the “Percent Control” value stood at 100%.

As for `Cl.O=C(Nc1ccc(Oc2ccc3[nH]c(NC(=O)c4ccco4)nc3c2)cc1)Nc1cc(C(F)(F)F)ccc1F` [GW683134A], the “Percent Control” value worked out at 20%.

In the case of `CN(C)c1cc2c(Nc3ccc4c(cnn4Cc4ccccc4)c3)ncnc2cn1` [GW282974X], the “Percent Control” value is listed as 63%.

Regarding `CCS(=O)(=O)c1ccc(OC)c(Nc2ncc(-c3cccc(F)c3)o2)c1` [GW621970X], the “Percent Control” value is recorded as 9.3%.

For `COc1cc(C)c(N(C)C(=O)CN(C)C)cc1Nc1nc(Nc2cccc(F)c2C(N)=O)c2cc[nH]c2n1` [GSK2219385], the “Percent Control” value is listed as 99%.

On to `Cl.c1ccc(Cc2nc3ccc(Nc4ncnc5ccccc45)cc3[nH]2)cc1` [GR269666A], for which the “Percent Control” value amounted to 100%.

Regarding `COc1ccc2[nH]c3c4[nH]c5ccc(OC)cc5c4c4c(c3c2c1)C(=O)NC4=O` [GW296115X], the “Percent Control” value worked out at 65%.

Take `CCn1c(-c2nonc2N)nc2c(C#CC(C)(C)O)nc(OCCNC)cc21.Cl` [GSK949675]: the “Percent Control” value was determined as 93%.

On to `CN(C)CCNC(=O)Nc1ccc(N(C)c2ccnc(Nc3ccc(CS(C)(=O)=O)cc3)n2)cc1.Cl` [GW830900A], for which the “Percent Control” value was determined as 82%.

On to `NS(=O)(=O)c1ccc(N/N=C2\C(=O)Nc3ccc(C(=O)NCCc4c[nH]cn4)cc32)cc1` [GW300660X], for which the “Percent Control” value worked out at 100%.

In the case of `C[C@@H](Oc1cc(-n2cnc3ccc(OC4CCN(C)CC4)cc32)sc1C(N)=O)c1ccccc1Cl` [GSK579289A], the “Percent Control” value came to 56%.

As to `NS(=O)(=O)c1ccc(Nc2ncc(-c3ccccc3)o2)cc1` [GW572399X], the “Percent Control” value is 87%.

Turning to `Cc1cc(O)cc(C)c1/C=C/c1cncc(C(N)=O)c1` [GW435821X], the “Percent Control” value came to 14%.

`COc1ccc2cc(-c3c(-c4ccncc4)nc(-c4ccc(S(C)(=O)=O)cc4C)n3C)ccc2c1` [SB-633825]: the “Percent Control” value is 78%.

Consider `COc1cc2ncn(-c3cc(O[C@H](C)c4ccccc4Cl)c(C(N)=O)s3)c2cc1OC` [GSK237701A], for which the “Percent Control” value was determined as 78%.

With `COC(=O)Nc1nc2ccc(Oc3ccc(NC(=O)Nc4cc(C(F)(F)F)ccc4F)cc3)cc2s1.Cl` [GW693917A], the “Percent Control” value worked out at 15%.

Turning to `COc1cc2ncnc(Nc3ccc4c(cnn4Cc4ccccc4)c3)c2cc1OC.Cl` [GW282449A], the “Percent Control” value amounted to 100%.

Turning to `C/C(Nc1ccc(S(N)(=O)=O)cc1)=C1/C(=O)Nc2ccccc21` [GW335962X], the “Percent Control” value came to 91%.

`Cl.O=C(Nc1ccc(Oc2ccc3[nH]c(NC(=O)c4ccccc4)nc3c2)cc1)Nc1cc(C(F)(F)F)ccc1F` [GW709042A]: the “Percent Control” value is reported as 67%.

With `CCc1ccc(Oc2nccc(-c3c(-c4ccc(F)cc4)ncn3C3CCNCC3)n2)cc1` [SB-242719], the “Percent Control” value worked out at 67%.

Take `COc1cc(N2CCN(C(C)C)CC2)ccc1Nc1nc(Nc2ccc(F)cc2C(=O)NC[C@@H](O)CO)c2cc[nH]c2n1` [GSK1392956A]: the “Percent Control” value is listed as 100%.

Take `O=C(Nc1n[nH]c2nc(-c3ccc(O)cc3)c(Br)cc12)C1CC1` [SB-725317]: the “Percent Control” value is recorded as 28%.

For `O=C1Nc2ccc(C(=O)c3ccco3)cc2C1=Cc1cc(Cl)c(O)c(Cl)c1` [GW406108X], the “Percent Control” value came to 87%.

On to `COc1cccc(-n2ncc3c(N/N=C/c4ccncc4)ncnc32)c1` [GW784752X], for which the “Percent Control” value came to 1.5%.

Take `NS(=O)(=O)c1ccc(N/N=C2\C(=O)Nc3ccc(C(=O)NCc4ccncc4)cc32)cc1` [GW300657X]: the “Percent Control” value came out at 82%.

For `Nc1ncnc2occ(-c3ccc(NC(=O)Nc4cc(C(F)(F)F)ccc4F)cc3)c12` [GW770249X], the “Percent Control” value amounted to 72%.
